Compound activity deposited in PubChem by National Center for Advancing Translational Sciences (NCATS).
FLuc modulator: inhibits or activates purified firefly luciferase, miR-21 counter-screen; P08659; purified FLuc, Km substrates, luminescence inhibition; Potency, µM (doses to about 57.5 µM), inactives show at the highest dose activity change, negative = inhibition, hits mostly inhibitors; 6.9% of 360,000 active; AID 588342;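 also: plate controls were vehicle for no effect and reference inhibitor for full effect; nearly all actives have a fitted effect of over 55% in size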
Target sequence (P08659 whole entry, looked up): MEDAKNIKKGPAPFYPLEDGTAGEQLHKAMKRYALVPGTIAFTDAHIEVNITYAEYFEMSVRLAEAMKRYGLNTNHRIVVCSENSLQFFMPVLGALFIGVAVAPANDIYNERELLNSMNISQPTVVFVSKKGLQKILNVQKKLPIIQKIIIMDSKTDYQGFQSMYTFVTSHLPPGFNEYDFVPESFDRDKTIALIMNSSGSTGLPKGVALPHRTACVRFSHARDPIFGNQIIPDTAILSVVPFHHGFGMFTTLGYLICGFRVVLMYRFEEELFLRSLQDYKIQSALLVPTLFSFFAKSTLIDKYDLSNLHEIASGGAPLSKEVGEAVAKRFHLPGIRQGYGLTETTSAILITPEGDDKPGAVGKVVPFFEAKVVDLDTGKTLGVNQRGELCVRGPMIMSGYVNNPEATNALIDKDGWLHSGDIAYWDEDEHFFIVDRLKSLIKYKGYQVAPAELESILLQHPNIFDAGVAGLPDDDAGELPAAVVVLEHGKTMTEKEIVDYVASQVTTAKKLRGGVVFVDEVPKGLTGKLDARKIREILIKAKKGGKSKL
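Purified P. pyralis luciferase, 10 nM final, with Km-level 10 uM D-luciferin and 10 uM ATP in 50 mM Tris acetate pH 7.5, 10 mM Mg acetate, 0.01% Tween-20, 0.05% BSA; 6-point qHTS titration about 60 µM downward; luminescence read.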
Luc counter: counter-screen: inhibitors of Kinase-Glo firefly luciferase; Q27757; Kinase-Glo luciferase, ATP luminescence, 8 min; AID 1379; 0.28% of 200,000 active; Potency, µM (series often up to 38.3 µM), inactives show top-dose activity change, negative = inhibition, actives largely listed as inhibitors; also: % is scaled to controls: 0 for no effect and ±100 for the full control effect; nearly all actives have a fitted effect of over 60% in size
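Inhibition of Kinase-Glo luciferase light generation was assessed at 10 uM ATP in pH 7.2 imidazole buffer, with luminescence measured after eight minutes at ambient temperature.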
Rab9 prom act: Rab9 promoter activation; Huh7 Rab9 promoter-luciferase reporter, luminescence, 24 h; Potency, µM (top dose mostly 9.22 µM), for inactives: at the top dose activation, negative = inhibition, usual class: activators; 2.8% of 320,000 active; also: % of control where 0% means no effect; nearly all actives have a fitted effect of over 60% in size
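Luminescence read-out: Huh7 cells stably expressing Rab9-luciferase, treated 24 h with compound at 37 °C, then lysed with luciferase reagent for 10 min at ambient before reading.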
ELG1 genotoxic: inducers of genotoxicity in HEK293T ELG1-luciferase cells; 1.3% of 330,000 active; AID 504466; HEK293T ELG1-luciferase reporter, luminescence, 16 h; Potency, µM (top dose mostly 46 µM), inactives show at the top dose activity change, positive = activation, hits mostly activators; also: % of control where 0% means no effect; nearly all actives have a fitted effect of over 60% in size
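Luminescence read-out: rising ELG1-luciferase signal, reflecting elevated ELG1 protein under genetic stress, flags genotoxic compounds. Cells were treated for 16 hr at 37 °C before ONE-Glo detection.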
SMN2 splice up: enhancers of SMN2 splice variant expression; AID 1458; HEK293 SMN2-luciferase splicing reporter, luminescence, 30-36 h; Potency, µM (highest dose often 46.1 µM), for inactives: top-dose activity change, positive = activation, actives largely listed as activators; 2.8% of 210,000 active; also: % of control where 0% means no effect; nearly all actives have a fitted effect of over 55% in size
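HEK293 cells carry an SMN2 […]–luciferase reporter in which exon 7 inclusion puts luciferase in frame. Cells were plated 10-12 h before compound addition, then incubated 30-36 h at 37C. ONE-Glo luminescence was read; sodium butyrate at 4.5 mM final served as control.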
NPC1 prom act: activates the NPC1 promoter; Huh7 NPC1 promoter luciferase reporter, 24 h; Potency, µM (doses to about 9.22 µM), for inactives: at the highest dose activation, hits mostly activators; 2.4% of 320,000 active; also: % of control where 0% means no effect; nearly all actives have a fitted effect of over 60% in size
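NPC1 promoter–luciferase Huh7 cells; 24 h compound; luminescence.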
* marks the source's active call; other numbers are inactive results; u = inconclusive; x = not tested or not shown; [ ] = remark or other dose. The list is not random: actives were taken first. Their share in the collection is about 7.5%. Calls follow the shape of the dose curve; as a rule, active = well fitted curve in the direction sought with a large enough effect; inconclusive = small, poorly fitted or top-dose-only effect, or another doubt; inactive = no such curve, though single readings can be large; an effect the other way counts as inactive or inconclusive. Potency is read from the fitted curve at half-maximal effect.

SMILES	FLuc modulator	Luc counter	Rab9 prom act	ELG1 genotoxic	SMN2 splice up	NPC1 prom act
Cc1ccc(Nc2nc(=O)c3cccnc3s2)cc1	12µM*	-18.6%	2.51µM*	u	18.4%	3.16µM*
COc1cc(-c2nc(Cn3nnc(C(=O)Nc4cccc(Cl)c4)c3C)c(C)o2)cc(OC)c1OC	-0.9%	x	x	x	6.0%	x
COc1cc(-c2cc(C(=O)N3CCCCCC3)c3ccccc3n2)cc(OC)c1OC	-10.2%	x	-34.3%	1.3%	x	-4.1%
O=C(/C=C/c1ccc(Cl)cc1Cl)Nc1ccncc1	3.38µM*	-3.4%	26.8%	u	-3.7%	29.3%
CCOc1cc(C(=O)Nc2nnc(C)s2)cc(OCC)c1OCC	10.1%	1.6%	-5.7%	-0.4%	u	0.5%
Nc1ccc(NC(=O)NC2CCCCC2)cc1	u	-2.2%	u	u	x	24.0%
OCC1CCCN(C(=S)Nc2ccc(Nc3ccccc3)cc2)C1 (stereo unspecified)	9.53µM*	-1.1%	2µM*	u	u	u
O=C(CN(Cc1ccco1)C(=O)CCC(=O)Nc1ccccn1)NCc1ccccc1	2.5%	x	-0.4%	-0.1%	x	-0.3%
COc1cc(OC)c(-c2nc3ccccc3s2)cc1OC	12µM*	-1.7%	8.9%	-3.8%	x	9.9%
CCOc1cc(/C=C2/C(=O)ON=C2C)cc(Br)c1O	21.3µM*	x	-9.7%	2.4%	x	-5.8%
COc1ccccc1OCC(=O)Nc1ccc(S(=O)(=O)Nc2cc(C)on2)cc1	1.2%	x	0.0%	2.1%	x	-0.2%
COc1cccc(C(=O)Nc2ccccc2F)c1	u	-27.2%	u	u	11.2µM*	21.2%
CCCC(=O)N(C)c1nnc(-c2ccc(OC)cc2)s1	7.57µM*	-6.8%	3.98µM*	u	10.5%	27.4%
COc1ccccc1N1CCN(C(=O)c2cc(-c3ccc4c(c3)OCO4)on2)CC1	u	-0.4%	-1.0%	-6.2%	7.7%	0.8%
CC1CCN(C2=NC(=O)/C(=C/c3cccc(O)c3)S2)CC1	u	x	-5.6%	11.7%	x	-5.8%
C=C1C(c2ccc(C)cc2)=CCc2cc(C)cc(C)c21	x	x	x	x	14.1µM*	x
Cc1nc2cc(NCc3ccc(Cl)cc3)ccc2n1C	2.13µM*	x	0.447µM*	2.59µM*	x	0.447µM*
O=C(c1ccccc1)N1CCN(c2ncnc3c2cnn3-c2ccccc2)CC1	-20.6%	-6.7%	u	-2.1%	-19.3%	22.7%
O=C1C(C=Nc2ccccc2O)=C(O)c2ccccc21	u	10µM*	u	16.9%	35.5µM*	u
CC(C)OC(=O)c1ccc(NC(=O)c2ccccc2)cc1	15.1µM*	-4.7%	u	16.8%	12.6µM*	3.98µM*
CC(C)Oc1cccc(C(=O)Nc2ccc(Br)cc2F)c1	0.953µM*	-1.1%	1.26µM*	u	5.01µM*	3.55µM*
CCOC(=O)c1c(C)[nH]c(C(=O)COC(=O)CNC(=O)c2ccccc2Cl)c1C	10.7µM*	2.3%	u	u	x	25.2%
CC(NC(=O)C1CCN(C(=O)Nc2ccccc2)CC1)c1ccc(Cl)cc1 (stereo unspecified)	-3.0%	x	-5.5%	-1.7%	x	-10.0%
COC(=O)c1cccc(NC(=O)Nc2ccc(Cl)cc2)c1	2.69µM*	x	3.16µM*	-1.4%	x	2.24µM*
CCCc1nn(C)c(C(=O)Nc2ccc(C)c(C)c2)c1Cl	10.7µM*	1.7%	3.16µM*	u	6.31µM*	u
SMILES	FLuc modulator	Luc counter	Rab9 prom act	ELG1 genotoxic	SMN2 splice up	NPC1 prom act
CCc1ccc(CSc2nccn2-c2ccccc2)cc1	-1.5%	-7.6%	0.3%	0.1%	-3.4%	-3.1%
CCc1c(C)sc2nc3c(C(=O)N4CCOCC4)cc(C(=O)c4cc(F)ccc4O)cn3c(=O)c12	-9.3%	3.2%	-1.0%	-12.2%	-49.7%	-6.2%
CCN(CC)c1ccc(NC(=O)Nc2cccc(C(C)=O)c2)cc1	1.69µM*	-1.6%	x	x	16.1%	x
CCCCCC(=O)Nc1ccc(-c2csc(C)n2)cc1	15.1µM*	-2.5%	u	2.9%	u	20.5%
Cc1cc(C(=O)Nc2nnc(C(F)(F)F)s2)cs1	12µM*	x	u	-0.2%	x	u
CCOC(=O)C1CCN(c2nc3ccccc3nc2C(C#N)C(=O)NCCc2ccccc2)CC1 (stereo unspecified)	19µM*	-1.0%	-3.3%	27.1%	-7.1%	u
Cc1nc(-c2noc(-c3ccccc3Cl)n2)c(C(F)(F)F)o1	15.1µM*	x	28.8%	17.7%	x	u
COc1ccccc1C(=O)NNC(=O)c1cccc(F)c1	15.1µM*	u	u	u	3.16µM*	u
COc1cc2ccccc2cc1C(=O)NNC(=O)c1ccccc1O	u	x	7.3%	16.4%	x	1.6%
Cc1ccc(NC(=O)c2ccc([N+](=O)[O-])o2)cc1C	21.3µM*	-19.0%	u	18.4%	-7.9%	-1.9%
O=[N+]([O-])c1ccc2nc(C(O)C(O)c3nc4ccc([N+](=O)[O-])cc4[nH]3)[nH]c2c1 (stereo unspecified)	-8.7%	x	-3.2%	0.1%	x	2.0%
CCSc1ncc(Cl)c(C(=O)Nc2ccc(S(=O)(=O)N3CCCCC3)cc2)n1	-1.3%	x	x	x	-39.4%	x
CN1CCc2nc3ccc(Cl)cc3c(-c3ccccc3Cl)c2C1	3.2%	-2.0%	6.9%	0.2%	-10.2%[1.84 µM]	-7.1%
COc1cc2c(cc1NC(=O)C(C)OC(=O)C1CC(=O)N(Cc3ccco3)C1)oc1ccccc12 (stereo unspecified)	u	2.1%	u	20.6µM*	23.5%	u
O=C(O)c1cc(N/N=C/c2cccnc2)ccc1Cl	19µM*	x	23.9%	5.3%	x	25.9%
C/C(=N\NC(=O)c1cccc(Cl)c1)c1cccc(NC(=O)c2ccco2)c1	19µM*	0.4%	0.1%	-3.0%	8.1%	-3.7%
CC1CCN(S(=O)(=O)c2ccc3c(c2)c(=O)c(C(=O)N2CCN(c4cccc(Cl)c4)CC2)cn3C)CC1	-1.7%	x	x	x	-10.6%	x
O=C(Nc1ccc2oc(-c3ccncc3)nc2c1)c1ccc2c(c1)OCO2	u	x	-7.2%	1.9%	x	-1.7%
CC1CCC(NC(=O)COC(=O)c2ccco2)CC1 (stereo unspecified)	23.9µM*	x	-2.4%	-4.3%	x	0.8%
COc1ccc(NC(=S)N2CCCC(c3nc4ccc(C)cc4[nH]3)C2)cc1 (stereo unspecified)	13.5µM*	-0.2%	-6.3%	-1.8%	x	-1.1%
O=C(CSc1nc2ncccc2[nH]1)NCc1ccco1	5.1%	x	-1.9%	0.0%	x	3.0%
CN(CC(=O)NCC(=O)Nc1ccc(F)cc1)C1CCS(=O)(=O)C1 (stereo unspecified)	10.8%	x	-8.1%	0.0%	x	-3.2%
O=C(Nc1cccc(Cl)c1)Nc1cccc(Cl)c1	u	-2.5%	10.7%	-2.7%	-12.3%	12.8%
O=C(O)c1cc(Sc2ccc(Br)cc2)nc2ccccc12	u	0.5%	-6.8%	-1.1%	-5.0%	-2.9%
O=C(Nc1cccc2ccccc12)c1ccc([N+](=O)[O-])o1	2.3%	x	-8.0%	-10.2%	x	-12.8%
COC(=O)c1cccc(NC(=O)NC23CC4CC(CC(C4)C2)C3)c1	9.53µM*	7.6%	24.1%	u	11.0%	20.6%
